# According to PubChem BioAssay (EPA / NIEHS):
# Inconclusive results are not listed. The source made the active and inactive calls. Rule for the calls, unless noted: active = hit-call score of the fitted dose curve at least 0.9, where 1 is the maximum; inactive = score below 0.9.
# Experiments:
# [1] = biological target: Oxysterols receptor LXR-beta (Homo sapiens) (UniProt P55055); assay: ATG_LXRb_TRANS: Attagene TRANS-FACTORIAL HepG2 Assay for human Liver X Receptor beta (LXRb) (AID 2282981; active = hit-call score of the fitted dose curve at least 0.9, where 1 is the maximum); settings: HepG2 Attagene TRANS GAL4-LXRb reporter, mRNA
# In short: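 Readout: fluorescent reporter mRNA fragments resolved by capillary electrophoresis after RT-PCR. System: transiently transfected human HepG2, exogenous LXRb-Gal4 chimera driving GAL4-UAS reporter, 24 h dosing. Activity fitted upward against DMSO baseline.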
# [2] = ATG_M_06_TRANS: Attagene TRANS-FACTORIAL HepG2 Assay for M06 Transcription Factor (Internal Marker) (AID 2282983; active = hit-call score of the fitted dose curve at least 0.9, where 1 is the maximum;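 note: reporter transcript level by RT-PCR then capillary electrophoresis fluorescence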); settings: HepG2 Attagene TRANS M06 internal marker reporter
# In short: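 Read-out: fluorescent reporter cDNA fragments resolved by capillary electrophoresis after RT-PCR and HpaI cut. Source cells were HepG2 carrying transfected multi-reporter GAL4 constructs, dosed 24 h. Increase over DMSO control analysed.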
# [3] = ATG_M_32_TRANS: Attagene TRANS-FACTORIAL HepG2 Assay for M32 Transcription Factor (Internal Marker) (AID 2282984; active = hit-call score of the fitted dose curve at least 0.9, where 1 is the maximum;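 note: transcript level of a background control reporter unit measured by RT-PCR and capillary electrophoresis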); settings: HepG2 Attagene TRANS M32 internal marker reporter
# In short: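 Read-out: fluorescent reporter cDNA fragments resolved by capillary electrophoresis after RT-PCR of total RNA. Transfected HepG2 cells were exposed to chemical for 24 h. Activity scored in the positive direction relative to DMSO.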
# [4] = biological target: Transcriptional activator Myb (Homo sapiens) (UniProt P10242); assay: ATG_Myb_CIS: Attagene CIS-FACTORIAL HepG2 Assay for human Myeloblastosis (Myb) Proto-Oncogene Transcription Factor (AID 2282986); settings: HepG2 Attagene CIS-FACTORIAL Myb reporter transcription; actives raise or lower the signal
# In short: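 Steps: transfect HepG2 with cis-regulated reporter units; dose with chemical for 24 h; isolate RNA, reverse-transcribe, PCR-amplify and FAM-label reporter sequences; digest with HpaI; resolve by capillary electrophoresis. Activity fitted in both directions relative to DMSO.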
# [5] = ATG_NFI_CIS: Attagene CIS-FACTORIAL HepG2 Assay for human Nuclear Factor I (NFI) (AID 2282989); settings: HepG2 cis-regulatory reporter, NFI response element transcription; actives raise or lower the signal
# In short: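 Reporter transcription driven by endogenous transcription factors in HepG2 cells; 24 h treatment. Quantitation by labelled RT-PCR fragments on capillary electrophoresis, gain- or loss-of-signal relative to DMSO.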
# [6] = biological target: Myc proto-oncogene protein (Homo sapiens) (UniProt P01106); assay: ATG_Myc_CIS: Attagene CIS-FACTORIAL HepG2 Assay for human Myelocytomatosis (Myc) Proto-Oncogene Transcription Factor (AID 2282990); settings: HepG2, Attagene cis-reporter transcription factor activity; actives raise or lower the signal
# In short: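 Fluorescence intensity of reporter-specific cDNA fragments, separated by capillary electrophoresis, gives the signal. Transfected HepG2 cells carrying cis-promoter reporter constructs are incubated with compound for 24 h; DMSO serves as baseline.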
# [7] = ATG_NF_kB_CIS: Attagene CIS-FACTORIAL HepG2 Assay for human Nuclear Factor Kappa B (NF-kB) (AID 2282991); settings: HepG2 Attagene cis-factorial NF-kB reporter mRNA; actives raise or lower the signal
# In short: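 Endogenous transcription factor activity in HepG2 was captured via cis-regulated reporter constructs; after 24 h dosing, reporter mRNA was reverse-transcribed, amplified, fluorescently labelled and sized by capillary electrophoresis, with activity fitted bidirectionally relative to DMSO.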
# [8] = ATG_NRF2_ARE_CIS: Attagene CIS-FACTORIAL HepG2 Assay for human Nuclear Factor Erythroid 2 Related Factor 2 (NFR2) response to Antioxidant Response Elements (ARE) (AID 2282992); settings: HepG2 Attagene ARE/NRF2 reporter, transcription factor activity; actives raise or lower the signal;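 for AC50: reporter mRNA level measured by RT-PCR and capillary electrophoresis fluorescence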
# In short: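 Readout: reporter mRNA quantified by RT-PCR plus FAM-labelled primer extension, HpaI digestion and capillary electrophoresis, 24 h after dosing transfected HepG2 cells. Gain or loss of signal is fitted bidirectionally against DMSO baseline.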
# [9] = ATG_Oct_MLP_CIS: Attagene CIS-FACTORIAL HepG2 Assay for human Octamer-Binding Transcription Factor (Oct) (AID 2282993); settings: HepG2 Attagene cis-factorial Oct reporter, mRNA; actives raise or lower the signal
# In short: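 Transfected HepG2 cells, 24 h treatment. Reporter mRNA quantified by RT-PCR–capillary electrophoresis; bidirectional fitting against DMSO.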
# [10] = biological target: Hepatocyte nuclear factor 4-alpha (Homo sapiens) (UniProt P41235); assay: ATG_HNF4a_TRANS: Attagene TRANS-FACTORIAL HepG2 Assay for human Hepatocyte Nuclear Factor 4 alpha (HNF4a) (AID 2282982; active = hit-call score of the fitted dose curve at least 0.9, where 1 is the maximum); settings: HepG2 HNF4a transactivation reporter, mRNA readout
# In short: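 Transient MRTU transfection of HepG2, 24 h dosing. Readout: reporter mRNA via RT-PCR + capillary electrophoresis, fluorescence; activity fit upward relative to DMSO control.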
# [11] = biological target: Nuclear respiratory factor 1 (Homo sapiens) (UniProt Q16656); assay: ATG_NRF1_CIS: Attagene CIS-FACTORIAL HepG2 Assay for human Nuclear Respiratory Factor 1 (NRF1) Orphan Gene (AID 2282987); settings: HepG2 NRF1 cis-element reporter, Attagene multiplex; actives raise or lower the signal
# In short: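 Fluorescence intensity of labelled reporter cDNA fragments, resolved by capillary electrophoresis, served as readout for NRF1 cis-element activity. Transiently transfected HepG2 cells were dosed for 24 hours; activity in either direction was fitted against DMSO negative control.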
# [12] = biological target: Cellular tumor antigen p53 (Homo sapiens) (UniProt P04637); assay: ATG_p53_CIS: Attagene CIS-FACTORIAL HepG2 Assay for human p53 Transcription Factor (AID 2282994); settings: HepG2 p53 cis-element reporter, Attagene mRNA; actives raise or lower the signal
# In short: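 Read-out: reporter mRNA by RT-PCR plus capillary electrophoresis with fluorescence detection. Human HepG2 liver cells carried transfected multi-reporter cis-element constructs, dosed 24 h. Gain or loss of signal fitted bidirectionally against DMSO control.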
# [13] = BSK_3C_TissueFactor: BioMAP Diversity Plus: 3C Assay for Tissue Factor Biomarker Activity (AID 2282997); settings: BioMAP 3C HUVEC, tissue factor biomarker readout; actives raise or lower the signal
# In short: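 HUVEC, 3C system, 24 h post-dose; Tissue Factor by ELISA; bidirectional fit vs DMSO baseline.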
# [14] = BSK_3C_uPAR: BioMAP Diversity Plus: 3C Assay for Urokinase-type plasminogen activator receptor (uPAR) Biomarker Activity (AID 2282998); settings: BioMAP 3C HUVEC, uPAR biomarker ELISA; actives raise or lower the signal
# In short: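 Readout: ELISA for surface uPAR. System: human umbilical vein endothelial primary cells, 24 h after chemical exposure. Analysis: bidirectional fit, DMSO baseline.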
# [15] = BSK_3C_VCAM1: BioMAP Diversity Plus: 3C Assay for Vascular cell adhesion molecule 1 (VCAM1) Biomarker Activity (AID 2282999); settings: BioMAP 3C HUVEC, VCAM1 ELISA, cytokine-stimulated; actives raise or lower the signal
# In short: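 HUVEC primary cells, 24 h compound exposure; VCAM-1 by ELISA; gain/loss of signal fitted bidirectionally vs DMSO baseline.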
# [16] = BSK_4H_Eotaxin3: BioMAP Diversity Plus: 4H Assay for Eotaxin 3 Biomarker Activity (AID 2283000); settings: primary human endothelial cells (HUVEC); actives raise or lower the signal;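 for outcome: CCL26 protein level quantified by ELISA in parallel with SRB cytotoxicity check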
# In short: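 Readout is Eotaxin-3 (CCL26) level by ELISA in primary human umbilical vein endothelial cells harvested 24 h after chemical exposure; activity fitted in both directions against DMSO control.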
# [17] = biological target: Nuclear receptor subfamily 4 group A member 2 (Homo sapiens) (UniProt P43354); assay: ATG_NURR1_TRANS: Attagene TRANS-FACTORIAL HepG2 Assay for human Nuclear Receptor Related Protein 1 (NURR1) (AID 2282985; active = hit-call score of the fitted dose curve at least 0.9, where 1 is the maximum); settings: HepG2 Attagene TRANS reporter, mRNA readout
# In short: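 Read-out: reporter mRNA induction by RT-PCR plus capillary electrophoresis with fluorescence detection, after 24 h dosing of transfected HepG2 cells. Exogenous NR-Gal4 chimera activity drives GAL4-UAS reporter; activity fitted upward versus DMSO.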
# Cellular tumor antigen p53 (Homo sapiens), sequence (P04637 whole entry, looked up): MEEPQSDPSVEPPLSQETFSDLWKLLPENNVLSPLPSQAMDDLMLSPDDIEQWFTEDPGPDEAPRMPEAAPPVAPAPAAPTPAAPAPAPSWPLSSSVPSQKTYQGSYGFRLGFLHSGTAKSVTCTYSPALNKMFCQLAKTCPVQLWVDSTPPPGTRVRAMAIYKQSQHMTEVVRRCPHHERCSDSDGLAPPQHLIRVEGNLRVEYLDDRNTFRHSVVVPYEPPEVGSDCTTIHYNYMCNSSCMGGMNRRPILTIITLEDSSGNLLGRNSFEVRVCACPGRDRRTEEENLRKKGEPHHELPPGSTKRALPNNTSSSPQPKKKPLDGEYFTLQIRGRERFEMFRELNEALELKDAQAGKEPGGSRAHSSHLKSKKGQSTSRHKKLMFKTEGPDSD
# Oxysterols receptor LXR-beta (Homo sapiens), sequence (P55055 whole entry, looked up, the tested form may be a part): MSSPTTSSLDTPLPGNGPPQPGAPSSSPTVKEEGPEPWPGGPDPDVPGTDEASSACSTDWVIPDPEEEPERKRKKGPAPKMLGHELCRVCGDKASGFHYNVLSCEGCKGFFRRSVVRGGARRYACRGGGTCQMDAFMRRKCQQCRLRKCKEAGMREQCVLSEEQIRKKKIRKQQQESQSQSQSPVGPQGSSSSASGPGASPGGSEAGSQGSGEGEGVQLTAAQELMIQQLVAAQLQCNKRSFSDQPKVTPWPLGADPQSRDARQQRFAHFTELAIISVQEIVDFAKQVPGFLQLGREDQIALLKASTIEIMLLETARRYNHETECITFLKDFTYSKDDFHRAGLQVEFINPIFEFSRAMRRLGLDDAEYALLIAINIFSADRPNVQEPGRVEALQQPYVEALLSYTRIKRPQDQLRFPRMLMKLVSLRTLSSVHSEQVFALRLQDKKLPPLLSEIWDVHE
# Myc proto-oncogene protein (Homo sapiens), sequence (P01106 whole entry, looked up, the tested form may be a part): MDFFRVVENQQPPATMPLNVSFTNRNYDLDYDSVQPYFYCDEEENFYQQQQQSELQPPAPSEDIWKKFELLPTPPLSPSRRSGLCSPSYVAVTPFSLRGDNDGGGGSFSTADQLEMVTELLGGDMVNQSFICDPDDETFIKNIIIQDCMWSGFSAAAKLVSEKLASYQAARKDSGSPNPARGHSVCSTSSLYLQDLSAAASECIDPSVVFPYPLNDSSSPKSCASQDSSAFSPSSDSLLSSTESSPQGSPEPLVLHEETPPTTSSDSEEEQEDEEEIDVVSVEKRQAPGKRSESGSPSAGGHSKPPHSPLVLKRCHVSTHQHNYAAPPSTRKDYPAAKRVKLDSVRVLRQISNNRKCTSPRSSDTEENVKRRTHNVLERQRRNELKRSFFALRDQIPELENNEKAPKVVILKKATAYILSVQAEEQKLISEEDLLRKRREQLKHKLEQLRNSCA
# Nuclear respiratory factor 1 (Homo sapiens), sequence (Q16656 whole entry, looked up, the tested form may be a part): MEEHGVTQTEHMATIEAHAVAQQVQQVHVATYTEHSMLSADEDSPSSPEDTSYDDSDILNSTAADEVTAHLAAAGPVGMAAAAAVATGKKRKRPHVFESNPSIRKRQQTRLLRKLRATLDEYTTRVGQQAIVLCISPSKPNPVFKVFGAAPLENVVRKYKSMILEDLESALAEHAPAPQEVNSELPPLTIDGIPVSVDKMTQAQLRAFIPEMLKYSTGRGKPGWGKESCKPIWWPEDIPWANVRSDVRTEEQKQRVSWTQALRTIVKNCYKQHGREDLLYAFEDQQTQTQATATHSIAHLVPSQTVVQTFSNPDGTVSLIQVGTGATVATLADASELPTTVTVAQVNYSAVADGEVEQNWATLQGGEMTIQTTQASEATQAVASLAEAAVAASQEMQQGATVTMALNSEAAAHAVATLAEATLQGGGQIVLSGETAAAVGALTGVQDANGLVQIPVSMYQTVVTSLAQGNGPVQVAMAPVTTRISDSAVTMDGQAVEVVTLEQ
# Transcriptional activator Myb (Homo sapiens), sequence (P10242 whole entry, looked up): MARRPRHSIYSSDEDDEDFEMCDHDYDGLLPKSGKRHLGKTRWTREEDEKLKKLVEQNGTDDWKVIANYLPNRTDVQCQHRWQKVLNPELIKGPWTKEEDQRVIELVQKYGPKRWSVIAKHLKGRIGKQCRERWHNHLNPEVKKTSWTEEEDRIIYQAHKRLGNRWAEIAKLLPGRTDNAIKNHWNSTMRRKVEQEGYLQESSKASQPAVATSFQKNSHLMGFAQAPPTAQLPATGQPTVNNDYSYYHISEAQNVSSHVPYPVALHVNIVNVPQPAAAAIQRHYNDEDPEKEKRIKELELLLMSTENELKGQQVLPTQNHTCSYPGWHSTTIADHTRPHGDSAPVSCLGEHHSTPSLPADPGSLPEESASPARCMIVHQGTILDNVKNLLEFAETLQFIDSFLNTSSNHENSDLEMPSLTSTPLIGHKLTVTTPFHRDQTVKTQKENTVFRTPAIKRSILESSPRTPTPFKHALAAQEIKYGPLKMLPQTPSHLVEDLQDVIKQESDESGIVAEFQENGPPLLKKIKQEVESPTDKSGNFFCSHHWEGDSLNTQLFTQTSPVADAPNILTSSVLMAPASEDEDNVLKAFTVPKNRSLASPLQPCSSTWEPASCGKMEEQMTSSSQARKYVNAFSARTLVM
# Nuclear receptor subfamily 4 group A member 2 (Homo sapiens), sequence (P43354 whole entry, looked up, the tested form may be a part): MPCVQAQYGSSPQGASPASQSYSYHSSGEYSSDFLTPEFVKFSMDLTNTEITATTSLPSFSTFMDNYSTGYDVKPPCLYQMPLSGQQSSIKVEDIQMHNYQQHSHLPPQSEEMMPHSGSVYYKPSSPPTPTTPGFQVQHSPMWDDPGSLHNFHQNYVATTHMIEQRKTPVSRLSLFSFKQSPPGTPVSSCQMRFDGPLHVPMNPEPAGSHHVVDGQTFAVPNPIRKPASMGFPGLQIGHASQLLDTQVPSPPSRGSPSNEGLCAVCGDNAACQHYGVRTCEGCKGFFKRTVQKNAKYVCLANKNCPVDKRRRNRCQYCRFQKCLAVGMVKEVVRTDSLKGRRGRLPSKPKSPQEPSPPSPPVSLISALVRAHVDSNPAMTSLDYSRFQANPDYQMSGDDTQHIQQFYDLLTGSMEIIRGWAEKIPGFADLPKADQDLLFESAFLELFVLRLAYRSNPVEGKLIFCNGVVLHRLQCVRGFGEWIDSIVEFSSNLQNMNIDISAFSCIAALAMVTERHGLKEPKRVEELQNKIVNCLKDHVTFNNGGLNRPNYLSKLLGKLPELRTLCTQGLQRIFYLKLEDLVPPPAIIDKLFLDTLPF
# Hepatocyte nuclear factor 4-alpha (Homo sapiens), sequence (P41235 whole entry, looked up): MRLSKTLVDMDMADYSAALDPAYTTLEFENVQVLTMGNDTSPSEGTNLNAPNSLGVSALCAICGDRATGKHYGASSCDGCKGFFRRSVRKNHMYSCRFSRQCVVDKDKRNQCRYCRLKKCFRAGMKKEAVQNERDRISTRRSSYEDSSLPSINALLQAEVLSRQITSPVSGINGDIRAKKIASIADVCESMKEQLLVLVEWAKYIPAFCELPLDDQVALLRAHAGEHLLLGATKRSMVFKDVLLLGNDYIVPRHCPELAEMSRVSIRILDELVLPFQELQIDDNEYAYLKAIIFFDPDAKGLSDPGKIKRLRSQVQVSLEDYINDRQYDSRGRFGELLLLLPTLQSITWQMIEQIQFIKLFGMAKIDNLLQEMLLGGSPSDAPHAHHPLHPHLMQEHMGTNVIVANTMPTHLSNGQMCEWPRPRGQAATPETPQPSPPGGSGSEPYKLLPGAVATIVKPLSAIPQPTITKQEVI
smiles,measurement,setting,value
C[C@]12CC[C@H](O)CC1=CC[C@@H]1[C@@H]2CC[C@]2(C)C(=O)CC[C@@H]12,outcome,[1],inactive
same,outcome,[2],inactive
same,outcome,[3],inactive
same,outcome,[4],inactive
same,outcome,[5],inactive
same,outcome,[6],inactive
same,outcome,[7],inactive
same,outcome,[8],inactive
same,outcome,[9],inactive
Cc1ccc2ccccc2c1C,outcome,[1],inactive
same,outcome,[3],inactive
same,outcome,[4],inactive
same,outcome,[6],inactive
same,outcome,[9],inactive
COc1cc(OC)nc(NC(=O)NS(=O)(=O)c2ncccc2C(=O)N(C)C)n1,outcome,[10],inactive
same,outcome,[2],inactive
same,outcome,[3],inactive
same,outcome,[4],inactive
same,outcome,[11],inactive
same,outcome,[5],inactive
same,outcome,[6],inactive
same,outcome,[7],inactive
same,outcome,[8],inactive
same,outcome,[9],inactive
same,outcome,[12],inactive
same,outcome,[13],inactive
same,outcome,[14],inactive
same,outcome,[15],inactive
same,outcome,[16],inactive
CC(C)(C)c1cc(O)ccc1O,outcome,[2],inactive
same,outcome,[3],inactive
same,outcome,[4],inactive
same,outcome,[11],inactive
same,outcome,[5],inactive
same,outcome,[6],inactive
same,outcome,[7],inactive
same,AC50,[8],9.05 µM (active)
same,outcome,[12],inactive
same,outcome,[13],inactive
same,outcome,[14],inactive
same,AC50,[15],28.1 µM (active)
same,AC50,[16],27.4 µM (active)
CC(C)c1cccc(C(C)C)c1O,outcome,[1],inactive
same,outcome,[2],inactive
same,outcome,[3],inactive
same,outcome,[17],inactive
same,outcome,[4],inactive
same,outcome,[11],inactive
same,outcome,[5],inactive
same,outcome,[6],inactive
same,outcome,[7],inactive
same,outcome,[8],inactive
same,outcome,[9],inactive
same,outcome,[12],inactive
Clc1nc(Cl)nc(Cl)n1,outcome,[10],inactive
same,outcome,[2],inactive
same,outcome,[3],inactive
same,outcome,[17],inactive
same,outcome,[4],inactive
same,outcome,[11],inactive
same,outcome,[5],inactive
same,outcome,[6],inactive
same,outcome,[7],inactive
same,outcome,[8],inactive
same,outcome,[9],inactive
same,outcome,[12],inactive
O=C(O)CCC(F)(C(F)(F)F)C(F)(F)F,outcome,[13],inactive
same,outcome,[14],inactive
same,outcome,[15],inactive
same,outcome,[16],inactive
O=C(CCl)CCl,outcome,[2],inactive
same,outcome,[17],inactive
same,outcome,[4],inactive
same,AC50,[11],56 µM (active)
same,outcome,[5],inactive
same,outcome,[6],inactive
same,AC50,[7],33.4 µM (active)
same,AC50,[8],8.44 µM (active)
same,AC50,[9],26.1 µM (active)
same,AC50,[12],58.6 µM (active)
CC(=O)C=C(C)C,outcome,[1],inactive
same,outcome,[2],inactive
same,outcome,[3],inactive
same,outcome,[17],inactive
same,outcome,[4],inactive
same,outcome,[11],inactive
same,outcome,[5],inactive
same,outcome,[6],inactive
same,outcome,[7],inactive
same,outcome,[8],inactive
CNC(=O)O/N=C/C(C)(C)S(C)=O (stereo not given),outcome,[1],inactive
same,outcome,[2],inactive
same,outcome,[4],inactive
same,outcome,[11],inactive
same,outcome,[5],inactive
same,outcome,[6],inactive
same,outcome,[7],inactive
same,AC50,[8],55.1 µM (active)
same,outcome,[9],inactive
same,outcome,[12],inactive
